Hits are enriched below; roughly 2.4% of the tested compounds scored in any of these assays.
D2 ag-1 – D2 dopamine receptor (human) agonism; P14416; HEK293 T-REx D2 cells, calcium flux agonist mode; activation, % at 2 µM; 340,000 compounds, 0.53% hits;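 active = activation over 3 SD above normal in the single-dose calcium agonist read, cut at about 30% in these data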
Target sequence (P14416 whole entry, looked up): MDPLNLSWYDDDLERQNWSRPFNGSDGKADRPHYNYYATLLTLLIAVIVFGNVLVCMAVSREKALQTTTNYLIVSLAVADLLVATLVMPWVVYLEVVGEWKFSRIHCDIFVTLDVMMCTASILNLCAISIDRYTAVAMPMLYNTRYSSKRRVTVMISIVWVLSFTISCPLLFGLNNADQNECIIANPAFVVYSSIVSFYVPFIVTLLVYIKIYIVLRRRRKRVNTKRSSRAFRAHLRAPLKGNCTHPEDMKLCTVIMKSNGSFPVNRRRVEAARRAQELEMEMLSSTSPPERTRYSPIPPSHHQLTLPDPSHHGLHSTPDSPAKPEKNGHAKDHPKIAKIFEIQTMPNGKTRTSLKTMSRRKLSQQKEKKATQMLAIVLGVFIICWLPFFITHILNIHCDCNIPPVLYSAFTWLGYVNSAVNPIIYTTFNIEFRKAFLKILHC
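Tetracycline-induced HEK293 T-REx cells with force-coupled D2 receptor, plated overnight at 30 C, loaded with no-wash calcium dye. After a 10 s baseline, compound was pin-added and calcium flux read kinetically for 180 s; calcium rises flagged agonists.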
D2 antag – D2 dopamine receptor (human) antagonism | inhibition, % at 10 µM | HEK293 TREx D2 cells, calcium flux, dopamine EC80 | 340,000 compounds, 2% hits | AID 485344; in the data active = inhibition above about 30%; inactive = below that, where a call was filed
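In this primary screen, negative modulation is detected by tracking calcium flux after an EC80 dopamine challenge in inducible HEK293 T-REx D2 cells preexposed to test compound for 180 s.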
D2 PAM-1 – positive allosteric modulators of human D2 dopamine receptor | 360,000 compounds, 0.23% hits | potentiation, % (concentration not given with the values) | P14416 | DiscoveRx D2 beta-arrestin cells, luminescence, 90 min; 100% = 57 uM dopamine signal; in the data active = potentiation above about 50%; inconclusive = mostly about 30% to 49%
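PathHunter beta-arrestin assay in DiscoveRx D2 cells. Compounds were added with an EC20 of dopamine (50 nM final) for 90 min at 37 deg C. Luminescence was read 1 h after detection reagent, with 57 uM dopamine as the EC100 control.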
D2 PAM-2 – positive allosteric modulators of human D2 dopamine receptor | P14416 | HEK293 T-REx D2, calcium flux, EC20 dopamine potentiation | potentiation, % at 10 µM | 340,000 compounds, 0.34% hits | AID 485347;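 active = potentiation over 3 SD above the plate norm, cut at about 30% in these data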
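Using a no-wash calcium dye in inducible, force-coupled HEK293 Trex cells expressing D2, we tracked fluorescence each second for 180 s after compound, then for 180 s after EC20 dopamine to detect augmented signalling.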
D2 ag-2 – agonists of human D2 dopamine receptor (beta-arrestin); DiscoveRx PathHunter D2 beta-arrestin, luminescence, 90 min; 100% = 57 uM dopamine signal; activation, % (no concentration beside the values); 360,000 compounds, 0.084% hits; AID 624465; in the data active = activation above about 40%; inconclusive = between about 15% and that limit
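Agonist mode: compounds alone added to overnight-plated D2 PathHunter cells for 90 min at 37 C, with 57 uM final dopamine (EC100) defining full response. Beta-arrestin recruitment detected by chemiluminescent reagent, read after 1 h at ambient temperature.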
D3 ag – confirmation of human D3 dopamine receptor agonists, beta-arrestin; 2,300 compounds, 4% hits; DiscoveRx D3 beta-arrestin cells, luminescence, 90 min; AID 720506; Potency, µM (series often up to 76.9 µM), most hits filed as activators; shares compounds with D2 ag-1; also: nearly all actives have a fitted effect of over 70% in size
D2 ag-3 – D2 receptor agonism, beta-arrestin counterscreen; shares compounds with D2 ag-1; DiscoveRx PathHunter D2 beta-arrestin, luminescence, 90 min; response scale: percent relative to full dopamine signal; Potency, µM (doses to about 76.9 µM), most hits filed as activators; 2,300 compounds, 5.9% hits; AID 720507; also: nearly all actives have a fitted effect of over 70% in size
Large screens that a line does not name were inactive (follow-up assays come after a bar, where shown). Unless noted, calls follow the shape of the dose curve; as a rule, active = well fitted activation curve with a large enough effect; inconclusive = small, poorly fitted or top-dose-only effect; inactive = flat fitted curve, though single readings scatter.

COc1ccc2oc(C(=O)OCC(=O)N3CCN(C(C)=O)CC3)c(C)c2c1	none
CCOC(=O)C1(CC2CC2)CCN(Cc2cn[nH]c2-c2cccc(F)c2)CC1	none
CCOC(=O)N1CCN(Cc2ccc(OCC(O)CN3CCCCC3)cc2)CC1 (stereo not drawn)	D2 ag-1 63, D2 antag 51, D2 ag-2 inconclusive | D3 ag inactive | D2 ag-3 inconclusive
CCNC(=O)C1(C)CCN(C(=O)c2ccc3ccccc3c2)C1 (stereo not drawn)	none (no result: D2 ag-1, D2 antag, D2 PAM-2)
COc1ccc(NS(=O)(=O)c2cc(C(=O)N3CCC3)ccc2C)cc1	none | D3 ag inactive | D2 ag-3 inactive
COc1ccc(/C=C2\CC/C(=C\c3ccc(OC)c(OC)c3)C2=O)cc1OC	none
Cc1cc(NC(=O)COc2coc(CN3CCN(c4ccccc4F)CC3)cc2=O)no1	D2 ag-1 62 | D3 ag inactive | D2 ag-3 inconclusive
CC(=O)c1ccc(NC(=O)Cn2nc(C(F)(F)F)c3c2CCC3)cc1	none (no result: D2 antag, D2 PAM-1, D2 ag-2)
Cc1ccc(CNC(=O)c2ccc(Nc3nc4ccccc4n4nnnc34)cc2)cc1	none (no result: D2 antag, D2 PAM-1, D2 ag-2)
OCC1(CCc2ccccc2)CCN(Cc2cnc(N3CCCC3)s2)CC1	none (no result: D2 ag-1, D2 antag, D2 PAM-2)
Cc1ccc(CN2CCCNC2=O)cc1	none (no result: D2 ag-1, D2 antag, D2 PAM-2)
CCn1c(N2CCN(S(=O)(=O)c3ccccc3C(F)(F)F)CC2)nc2ccccc21	D2 ag-2 inconclusive | D3 ag 13µM | D2 ag-3 inconclusive
NNc1nc(Nc2ccc([N+](=O)[O-])cc2)nc(N2CCCCCC2)n1	none
CCc1ccc(NS(=O)(=O)c2cc(Br)cc3c2N(C(C)=O)CC3)cc1	none (no result: D2 antag, D2 PAM-1, D2 PAM-2, D2 ag-2)
COc1cc(C(=O)n2nc(C)c(Sc3ccc(Cl)cc3)c2C)cc(OC)c1OC	none (no result: D2 antag, D2 PAM-1, D2 ag-2)
COc1cccc(OCC(O)CN2CCN(c3ccccn3)CC2)c1 (stereo not drawn)	D2 ag-1 73, D2 antag 91, D2 ag-2 inconclusive | D3 ag inconclusive | D2 ag-3 3.5µM
Nc1ccc(C(=O)N/N=C\c2ccc(OC(=O)c3ccccc3Cl)cc2)cc1	D2 antag 33 | D3 ag inactive | D2 ag-3 inactive
O=C(CCS(=O)(=O)c1cc2c(cc1Cl)NC(=O)CO2)NCCc1ccccc1	none
COc1ccc(C2=C(N3CCN(c4cccc(C)c4)C(C)C3)c3ccccc3C2=O)cc1 (stereo not drawn)	none (no result: D2 antag, D2 PAM-1, D2 ag-2)
Cc1ccc(NC(=O)c2nc[nH]c2C(=O)N2CCN(C(=O)OC(C)(C)C)CC2)cc1	none | D3 ag inactive | D2 ag-3 inactive
COC(=O)CCN(C(=O)C1C2CC3CC(C2)CC1C3)c1ccccn1 (stereo not drawn)	D2 ag-1 40.6, D2 ag-2 inconclusive | D3 ag inactive | D2 ag-3 inconclusive
COC(=O)c1ccccc1NC(=O)Cc1nc(-c2ccc(OC)cc2)no1	none (no result: D2 antag, D2 PAM-1, D2 ag-2)
COC(=O)c1c(NC(C)=O)sc2c1CCN(Cc1ccccc1)C2	D2 ag-1 38 | D3 ag inactive | D2 ag-3 inactive
Cc1ccccc1OCC(O)CN1CCCCC1 (stereo not drawn)	none
CN(CCOc1ccc(F)cc1)Cc1ccccc1	none
CCSC1=N/C(=C\c2ccc3c(c2)OCO3)C(=O)S1	D2 antag 30.4 | D3 ag inactive | D2 ag-3 inactive
COc1ccccc1N1CCN(Cc2cccs2)CC1	D2 antag 83 | D3 ag inactive | D2 ag-3 inactive

High-throughput results from PubChem.
